Bioassay records from PubChem BioAssay.
GALK inh: qHTS Assay for Inhibitors of Human Galactokinase (GALK) | P51570 | Purified GALK, Kinase-Glo residual ATP luminescence | Potency, µM (top dose mostly 57.5 µM), for the others: at the top dose activity change, negative = inhibition, most hits filed as inhibitors | 0.007% of 270,000 active
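Human GALK (5 nM) with 35 uM ATP and 100 uM galactose in 20 mM HEPES pH 8.0, 5 mM MgCl2, 60 mM NaCl, 1 mM DTT, 0.01% BSA. After 1 h at room temperature, leftover ATP was read by Kinase-Glo Plus luminescence.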
NPSR antagonist: qHTS Assay for Antagonists of the Neuropeptide S Receptor: cAMP Signal Transduction | Q6W5P4 | CHO-NPSR cells, cAMP TR-FRET, antagonist mode | Potency, µM (top dose mostly 38.3 µM), for inactives: top-dose activity change, negative = inhibition, hits mostly inhibitors | 1% of 220,000 active; also: nearly all actives have a fitted effect of over 50% in size
Target sequence (Q6W5P4 whole entry, looked up): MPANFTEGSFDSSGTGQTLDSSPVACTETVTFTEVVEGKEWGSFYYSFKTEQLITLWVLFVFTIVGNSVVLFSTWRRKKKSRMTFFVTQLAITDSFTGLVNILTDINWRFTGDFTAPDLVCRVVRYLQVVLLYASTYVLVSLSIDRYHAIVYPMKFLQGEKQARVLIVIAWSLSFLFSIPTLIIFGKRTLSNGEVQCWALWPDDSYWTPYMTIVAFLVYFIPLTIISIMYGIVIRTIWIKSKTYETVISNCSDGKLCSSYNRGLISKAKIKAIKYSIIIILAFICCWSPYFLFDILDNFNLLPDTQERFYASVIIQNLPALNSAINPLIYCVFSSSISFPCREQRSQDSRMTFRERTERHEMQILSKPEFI
TrxR1 substrate: qHTS Assay for Substrates of Mammalian Selenoprotein Thioredoxin Reductase 1 (TrxR1): qHTS; Potency, µM (highest dose often 114 µM), without a hit: at the top dose activity change, negative = substrate turnover; AID 588456, 2011; purified TrxR1 substrate turnover, NADPH consumption readout; Thioredoxin reductase 1, cytoplasmic (Rattus norvegicus), O89049; 0.01% of 390,000 active; also: nearly all actives have a fitted effect of over 50% in size
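Rat TrxR1, dispensed at 90 nM, was prereduced with 400 uM NADPH (final) for 5 min at ~22 deg C, then incubated with compound 15 min before 400 uM selenite. A first-read NADPH fluorescence drop versus no-compound background flagged substrates.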
TrxR1 inh: qHTS Assay for Inhibitors of Mammalian Selenoprotein Thioredoxin Reductase 1 (TrxR1): qHTS; Thioredoxin reductase 1, cytoplasmic (Rattus norvegicus), O89049; recombinant rTrxR1, NADPH fluorescence consumption, selenite substrate; Potency, µM (top dose mostly 114 µM), inactives show at the top dose activity change, negative = inhibition, usual class: inhibitors; 1% of 390,000 active; AID 588453, 2011; also: nearly all actives have a fitted effect of over 65% in size
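Rat TrxR1 (90 nM in the dispensed reagent) was pre-reduced with 400 uM NADPH for 5 min at room temperature, then incubated with compound for 15 min. After 400 uM selenite was added, NADPH fluorescence (Ex 340/Em 450 nm) was followed for 8 min.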
Active calls of the source: *; i = inactive; u = inconclusive; x = no result shown; [ ] = remark or other dose. An excerpt weighted towards active compounds, which were near 1.2% of everything screened. Calls follow the shape of the dose curve; as a rule, active = well fitted curve in the direction sought with a large enough effect; inconclusive = small, poorly fitted or top-dose-only effect, or another doubt; inactive = no such curve, though single readings can be large; an effect the other way counts as inactive or inconclusive. % is scaled to controls: 0 for no effect and ±100 for the full control effect; potency is read from the fitted curve at half-maximal effect.

SMILES	GALK inh	NPSR antagonist	TrxR1 substrate	TrxR1 inh
COc1ccccc1NC1=C(NC(C)=O)C(=O)c2ccccc2C1=O	8.5%	-36.9%	4.7%	4.47µM*
Cc1ccsc1C1NC(=O)c2c(sc3c2CCCC3)N1 (stereo unspecified)	0.7%	2.8%[46.1 µM]	0.0%	44.7µM*
O=C(CCS(=O)(=O)c1nc(-c2cccs2)cc(C(F)(F)F)n1)Nc1cc(Br)ccc1O	x	x	34.9%	14.1µM*
O=C(Nc1ccc(Cc2ccncc2)cc1)C1CCC(N2C(=O)C3C4C=CC(C5CC45)C3C2=O)CC1 (stereo unspecified)	-4.6%	-26.8%[46.1 µM]	-7.6%	0.4%
Oc1cc(Nc2ccccc2)cc2cccnc12	x	x	-3.6%	12.1%[57.1 µM]
Oc1cc(NCCN2CCOCC2)cc2cccnc12	x	x	-0.3%	11.2µM*
CCCCCCCCCCCCCCCC[n+]1ccc(C)c2ccccc21	x	x	1.2%	u
O=c1oc2c(CN3CCN(CCO)CC3)c(O)ccc2cc1-c1ccccn1	0.2%	-11.1%	i	44.7µM*
Oc1cccc(/C=N/c2c(-c3ccco3)nc3ccccn23)c1	-1.3%	10µM*	67.8%[57.1 µM]	u
O=C(O)c1ccc(NC2=C(n3nnc4ccccc43)C(=O)c3ccccc3C2=O)cc1	-0.9%	1.6%	-5.2%	7.08µM*
Cc1nc(SCC(=O)Nc2ccccc2C(F)(F)F)c(C#N)c(C)c1CC(=O)c1ccc(Br)cc1	0.3%	10µM*	x	x
COc1ccc(N2CSC3=C(C#N)C(c4cc(OC)ccc4OC)CC(=O)N3C2)c(OC)c1 (stereo unspecified)	1.1%	5.9%[46.1 µM]	0.2%[57.1 µM]	14.1µM*
O=[N+]([O-])c1cccc(N=Cc2ccccc2)c1	x	x	-6.2%	1.4%
COc1ccc2c(c1)c1c(c(=O)n(-c3ccccc3)c(=O)n1CC(=O)Nc1ccc(C)c(C)c1)n2C	x	x	-1.8%	7.3%
COc1ccc(/C=C2\N=C(C)OC2=O)cc1OC(C)=O	1.5%	x	-14.6%	44.7µM*
CC(=O)Nc1cc([N+](=O)[O-])cc(NC(C)=O)c1NC(C)=O	x	x	-5.9%	2.5%
COc1ccc(C2C(O)C(c3c[nH]c4ccccc34)=NN2C(=O)CCl)cc1 (stereo unspecified)	-6.5%	x	-3.7%	12.6µM*
Cc1ccc(C2Nc3cccc4cccc(c34)N2)s1	0.3%	-18.5%	-7.7%	22.4µM*
Cc1c(Cl)cnc(NC(=O)COC(=O)[C@@H](NC(=O)c2ccco2)C(C)C)c1Cl	x	x	8.0%	11.2µM*
O=[N+]([O-])c1ccc(Cl)c(-c2ccc(/C=N/c3c(-c4ccco4)nc4ccccn34)o2)c1	-2.4%	-16.6%[46.1 µM]	-2.4%	-15.7%
Cc1ccc(-c2nn(-c3ccc(F)cc3)c3c2cnc2cc(F)c(F)cc23)cc1	x	x	-7.8%	-13.7%
COc1cccc(-c2nc(CS(=O)CC(=O)NC(C)CCc3ccccc3)c(C)o2)c1 (stereo unspecified)	-5.2%	x	2.0%	28.2µM*
COC(=O)N/N=C(C)\C=C\c1ccco1	2.9%	-15.6%	-11.9%	39.8µM*
CCS(=O)(=O)c1ncc(Cl)c(C(=O)Nc2ccc(C)cc2)n1	5.8%	x	7.8%	u
N#C/C(=N\Nc1cccc([N+](=O)[O-])c1)C(=O)c1ccc(Br)cc1	-9.3%	6.31µM*	-19.7%	6.3%[57.1 µM]
SMILES	GALK inh	NPSR antagonist	TrxR1 substrate	TrxR1 inh
N#Cc1c(-c2ccccc2)nc(SCc2nc(N)nc(N3CCCCC3)n2)[nH]c1=O	-4.1%	6.31µM*	10.4%[57.1 µM]	18.2%[57.1 µM]
O=C1c2ccccc2C(=O)c2c1oc(C(F)(F)F)c2C(=O)c1ccccc1	-2.5%	5.01µM*	-7.0%	u
COC(=O)c1cccc(CN2C(=O)SC(Nc3ccc(Cl)cc3)C2=O)c1 (stereo unspecified)	x	x	-3.8%	-3.7%
O=C(CCl)N(CCc1ccccc1)CCc1ccccc1	-0.6%	x	0.5%	11.2µM*
COc1ccc2ccc(O)c(CN(C)CC(=O)Nc3ccccc3C(F)(F)F)c2c1	1.5%	x	-5.8%[57.1 µM]	8.91µM*
Cc1nn2cc(-c3ccc(OC(C)C)cc3)nc2s1	x	x	4.9%	28.7%
CCOc1ccc(NC(=O)c2nc(S(=O)(=O)Cc3ccccc3F)ncc2Cl)cc1	x	x	6.6%	1.78µM*
CC(C)C(Cl)=NOC(=O)Nc1ccc(S(N)(=O)=O)cc1	x	x	2.7%[11.4 µM]	0.794µM*
Cc1ccc(S(=O)(=O)c2cnc(SCC(=O)Nc3ccccc3C(F)(F)F)[nH]c2=O)cc1C	x	x	-0.1%	19.5%
CCN(CC)P(=O)(Nc1ccc(C)cc1Br)c1ccc(N(C)C)cc1NC(=O)c1ccco1 (stereo unspecified)	0.9%	10µM*	-11.2%	2.7%[57.1 µM]
CC1=C(SCc2ccccc2)C(=O)c2ccccc2C1=O	x	x	-4.7%[2.29 µM]	-42.6%[57.1 µM]
CC1=C(C)C(=O)C(CCCCC#CCCCC#CCO)=C(C)C1=O	6.0%	u	4.9%[57.1 µM]	29.9µM*
Cc1ccc(NC(=O)COC(=O)c2ccccc2OCC(=O)Nc2ccc(Br)cc2)c(Br)c1	x	x	9.3%	13.7%
CCc1ccc(-c2nc(CS(=O)CC(=O)NCCCN3CCOCC3)c(C)o2)cc1 (stereo unspecified)	-4.0%	x	9.9%	20µM*
O=C(CCCC(=O)N1CCN(c2ccc([N+](=O)[O-])cc2)CC1)c1ccccc1	0.2%	-1.3%	-10.3%	-12.0%
O=C(O)Cc1ccc(O)c(O)c1	0.4%	5.9%[46.1 µM]	8.8%[57.1 µM]	7.52µM*
O=C(CSc1nc2ccccc2nc1Cc1ccc(Cl)cc1)NCCc1ccccc1	x	x	8.2%[57.1 µM]	33.2%[57.1 µM]
COC(=O)N1C(=O)[C@](c2ccccc2)(C2CCCCC2)N1C(=O)OC	x	x	-4.6%	u
COc1ccc(Cn2c(-c3ccc(OC)cc3)nc3ccccc32)cc1	0.5%	-27.2%[46.1 µM]	1.9%	1.5%
O=C1CNC(=O)/C1=C/c1ccc(O)cc1	-4.0%	0.7%[46.1 µM]	u	20µM*
Cc1cccc(NC(=S)N/C(=N/S(=O)(=O)c2ccccc2)c2ccccc2)c1	-2.6%	-14.6%[46.1 µM]	2.0%	15.8µM*
CCN(CC)C(=O)c1ccc(S(=O)(=O)Cc2ccc(C)cc2)c([N+](=O)[O-])c1	7.6%	x	10.7%	31.6µM*
O=C1CSC(=S)N1/N=C/c1c(F)cccc1F	-5.8%	x	8.7%	u
O=C(Cn1cc(SCc2cccc(F)c2)c2ccccc21)N1CCCC1	x	x	1.3%	10.7%
COc1cc2c(NC3CCN(C)CC3)nc(N3CCCCC3)nc2cc1OCCCN(C)C	x	x	90.2%	-21.1%
COc1ccc2[nH]c(C)c(C(=O)CNc3nccs3)c2c1	x	x	2.2%	-0.5%
CCN(CC)c1cc2c(cc1F)c(=O)c(S(=O)(=O)c1ccc(OC)cc1)cn2CC	x	x	-9.2%	5.6%
CC(C)(C)OC(=O)N1CC=C2C(C#N)=C(N)C(C#N)(C#N)C(c3cccs3)C2C1 (stereo unspecified)	0.2%	-10.1%[46.1 µM]	-0.8%	u
Cc1cc(C(=O)OCC(=O)NC(C)c2ccccc2)c(C)o1 (stereo unspecified)	8.5%	1.7%	-2.3%	7.3%
